# Screens as filed in PubChem.
# In the library only some 2.4% were active in any assay of this set; here they are far more common.
# aSyn yeast inh = qHTS of alpha-syn Inhibitors; Yeast expressing alpha-synuclein, growth rescue, BacTiter-Glo, 24 h; Potency, µM (series often up to 46.1 µM), for the others: at the top dose growth rescue (activation), usual class: activators; actives 0.14% (n = 370,000); also: % of control where 0% means no effect; nearly all actives have a fitted effect of over 65% in size
#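 Screening used galactose-induced yeast with toxic alpha-synuclein levels, exposed to compound for 24 hr at 30 deg C. Cell growth, read with BacTiter-Glo luminescence, gave the measured signal.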
# Abeta rescue = qHTS for compounds that reverse cellular toxicity of Amyloid beta (A-beta) peptide in yeast: Primary Screen; yeast expressing A-beta42, growth rescue, OD600, 48 h; response scale: 0% DMSO, 100% iron-clioquinol control; Potency, µM (series often up to 46.1 µM), usual class: activators; actives 0.063% (n = 410,000); AID 1347071, 2019; also: nearly all actives have a fitted effect of over 55% in size
#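 Yeast A-beta toxicity model in growth medium with pinned compounds, 48 h at 30 C; growth read as absorbance at 600 nm. Normalized to FeCl3/clioquinol equimolar mix (positive) and DMSO (negative).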
# FUS suppressor = qHTS for Suppressors of FUS Proteinopathy: Primary screen using FUS-linked yeast assay | actives 0.24% (n = 390,000) | Potency, µM (highest dose often 76.6 µM), usual class: activators | S. cerevisiae FUS-expressing, growth rescue, OD600, 24 h;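 also: plate controls were DMSO vehicle for no effect and reference control for full effect; nearly all actives have a fitted effect of over 55% in size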
#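 Yeast FUS proteinopathy model; galactose-induced FUS (2%), starting OD 0.005. Cpds in dilution series, 24hr, 30C, 99% humidity. Abs 600 nm growth. Pos ctrl CP55940 (top 92uM final); neg ctrl DMSO.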
# TDP43 rescue = qHTS of TDP-43 Inhibitors. Potency, µM (top dose mostly 46.1 µM), inactives show at the top dose growth rescue (activation), usual class: activators. AID 652104, 2013. actives 1.8% (n = 410,000). TDP-43 expressing yeast growth rescue, BacTiter-Glo, 24 h; also: % of control where 0% means no effect; nearly all actives have a fitted effect of over 50% in size
#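 Galactose-induced TDP-43 yeast, OD600=0.02, compound pinned; 24 hr, 30 deg C; BacTiter-Glo luminescence for growth. Inhibitors of TDP-43 toxicity read as activators.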
# Mito fusion yeast = qHTS Assay for Small Molecule Inhibitors of Mitochondrial Division or Activators of Mitochondrial Fusion. actives 0.23% (n = 320,000). Potency, µM (series often up to 46.1 µM), for the others: at the top dose growth rescue (activation), hits mostly activators. AID 485298, 2010. S. cerevisiae fusion-defective mutant growth rescue, CellTiterGlo 48 h; also: % of control where 0% means no effect; nearly all actives have a fitted effect of over 45% in size
#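 S. cerevisiae fusion-defective temperature-sensitive mutants (e.g. fzo1-1, mgm1-5) grown 48 h at 37C in YPEG (ethanol/glycerol non-fermentable) medium with 23 nl compound per well; growth rescue read as CellTiterGlo luminescence.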
# A-T KAP1 phos = qHTS Assay for Identifying a Potential Treatment of Ataxia-Telangiectasia; Potency, µM (titrated, usually from 57.5 µM), without a hit: at the top dose activation, hits mostly activators; F2112 A-T fibroblasts, KAP-1 phosphorylation AlphaLISA; neocarzinostatin DNA damage 30 min before lysis; actives 0.19% (n = 320,000); also: % of control where 0% means no effect; nearly all actives have a fitted effect of over 45% in size
#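 hTERT-immortalized A-T patient fibroblasts (F2112), 500 cells/well in OPTI-MEM, 1% FBS, got compounds for 60 min, then NCS for 30 min at 37C. Lysates were then assayed for phospho-KAP-1 by AlphaLISA (anti-pKAP1 donor, anti-KAP1 acceptor beads), 6 hr at 25C.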
# * hit, by the source's call; i = inactive; ? = inconclusive; / = no result given; [ ] = dose if it differs, or a comment. Calls follow the shape of the dose curve; as a rule, active = well fitted curve in the direction sought with a large enough effect; inconclusive = small, poorly fitted or top-dose-only effect, or another doubt; inactive = no such curve, though single readings can be large; an effect the other way counts as inactive or inconclusive. Potency is read from the fitted curve at half-maximal effect.
SMILES,aSyn yeast inh,Abeta rescue,FUS suppressor,TDP43 rescue,Mito fusion yeast,A-T KAP1 phos
Cc1csc2ncc(C(=O)NCc3ccccc3Cl)c(=O)n12,-1%,i,i,22µM*,1%,3%
N#Cc1cc(-c2ccccc2)oc1/N=C/c1ccccc1O,1%,i,i,3%,10%,0%
Cc1ccc(N2CC(C(=O)Nc3nnc(SCc4ccccn4)s3)CC2=O)cc1 (stereo not drawn),1%,i,i,25%,-6%,-3%
C[C@H]1[C@@H](OC(=O)N2CCN(c3ccccc3)CC2)CC[C@@]23CCCN2C(=O)CCC[C@@H]13,/,/,i,/,/,/
Cc1ccc(C(=O)Nn2c(C)nc3ccccc3c2=O)cc1C,-1%,i,i,11µM*,13%,-9%
O=C(NCCc1csc(-c2ccc(F)cc2)n1)C(=O)Nc1ccc(Cl)cc1,/,i,i,-3%,/,/
CN(C)c1ccc(C2=Cc3ccccc3C2)cc1,-2%,/,/,/,/,/
Cc1nn2c(=O)cc(COC(=O)c3ccc(NC(=O)c4ccc(C(C)(C)C)cc4)cc3)nc2s1,/,i,i,9%,/,/
Cc1cc(NC(=O)COC(=O)[C@@H](NS(=O)(=O)c2ccccc2)C(C)C)no1,7%,i,i,19%,3%,-4%
COC(=O)c1cccc(CN2C(=O)SC(Nc3ccc(Br)cc3)C2=O)c1 (stereo not drawn),/,i,?,16µM*,/,/
CC1=NNC(=O)/C1=C\c1cn(-c2ccccc2)nc1-c1ccc(F)cc1,-70%,i,?,11µM*,-2%,-5%
O=C1C=C(c2cc(Cl)cc(Cl)c2)C[C@@H](c2ccc(F)cc2)C1,1%,i,i,?,?,3%
COc1ccc(C2C(C(=O)N3CCN(C=O)CC3)CC(=O)N2c2ccc(OC)cc2)cc1 (stereo not drawn),/,/,i,/,/,/
COc1ccc(-c2[nH]nc3nc(-c4cc(Br)ccc4OC)cc(C(=O)O)c23)cc1,/,i,i,8%[9.22 µM],/,/
O=C(CSC1CC(=O)N(CCc2ccccc2)C1=O)Nc1cccc(Cl)c1 (stereo not drawn),13%,i,i,18µM*,15%,4%
O=C(Nc1ccc2ccccc2c1)NC1CCCCN(Cc2ccc(Cl)cc2)C1=O (stereo not drawn),/,/,i,/,/,/
CC(C)(C)[C@H]1C=C(C(=O)NCc2nc3ccccc3[nH]2)O[C@@H](OCCCCO)C1,-2%,i,i,19%,5.6µM*,-1%
Cc1ccc2c(c1C)NC(=O)CC2c1ccc(Cl)cc1Cl (stereo not drawn),/,i,i,35µM*,/,/
Cc1cc(-c2nnc3n2N=C(c2ccccc2Br)CS3)n[nH]1,-1%,?,i,1%,-2%,4%
COc1cc(NC(=O)c2csc(-c3ccncc3)n2)cc(C(=O)Nc2cccc(C(F)(F)F)c2)c1,1%,i,?,20µM*,-6%,32%
CCN(C(=O)c1cc2c(=O)n3ccccc3nc2s1)C1CCCCC1,1%,i,i,18µM*,23%,12%
FC(F)(F)c1ccccc1Cn1ccc2ccc(-c3ccc4ccn(Cc5ccccc5)c4c3)cc21,/,/,i,/,/,/
CC(C)(C)Sc1ccc(/C=N/O)cc1[N+](=O)[O-],9%,i,i,16µM*,1%,3%
CC(/C=N/n1c(-c2ccco2)n[nH]c1=S)=C\c1ccccc1,10%,i,i,18µM*,?,-1%
C[C@]1(C(=O)NCCCNc2ncc(C(F)(F)F)cc2Cl)C=C[C@@H](Cc2ccccc2)N1C(=O)c1ccccc1,?,i,25µM*,?,-12%,-30%
SMILES,aSyn yeast inh,Abeta rescue,FUS suppressor,TDP43 rescue,Mito fusion yeast,A-T KAP1 phos
O=C(NCCc1ccc(F)cc1)c1ccc2c(c1)ncn2C1CCCCC1,/,/,i,/,/,/
CCCCOCCCNC(=O)C[C@@H]1C(=O)N2CCCC3=C2[C@@]1(C(=O)OC)CCCC3,/,/,i,/,/,/
CCC(C)[C@@H](C(=O)OC)N(Cc1cn(Cc2ccccc2)nn1)S(=O)(=O)c1ccccc1Br (stereo partly drawn),/,/,i,/,/,/
COc1cc(SC)ccc1C(=O)N1CCC(Cc2ccccc2)CC1,23%,/,/,/,21µM*,/
CC(=O)NC(Cc1ccc(Cl)cc1)C(=O)NCC(N)C(=O)c1ccccc1 (stereo not drawn),-1%,/,/,/,/,/
CC(=O)c1cccc(NC(=O)C2CCN(S(=O)(=O)c3ccc4c(c3)CCCN4C(C)=O)CC2)c1,/,i,i,3%,/,/
COc1cccc(NC(=O)Nc2ccccc2SC)c1,-9%,i,i,20µM*,-1%,-2%
Cc1cccc(-c2nnc3n2N=C(c2ccccc2Br)CS3)c1,7%,i,i,20µM*,-1%,3%
CCOc1ccccc1NC(=O)COn1nnc2ccc(Cl)cc21,1%,i,i,?,11µM*,/
CCCOc1ccc(-c2nnn(CC(=O)N3CCCC(C)C3)n2)cc1 (stereo not drawn),14%,i,i,7%,-5%,40µM*
O=C(CSc1nnc2scc(-c3ccc(Cl)cc3)n12)Nc1ccccc1F,/,i,i,15%,/,/
CC(C)Oc1ccc(CNC(=O)c2ccc3c(c2)nc2n3CCOC2)cc1,/,i,i,20%,/,/
CSc1ncc(CN2CCCC(C(=O)c3ccc(C(C)(C)C)cc3)C2)cn1 (stereo not drawn),2%,i,i,-9%,13µM*,-3%
CCOc1ccc(C(=O)Nc2nc(-c3ccc(Br)cc3)ns2)cc1,/,i,i,10%,/,/
Cc1cccc(C)c1NC(=O)C(c1ccc(C#N)cc1)n1c(=O)c(-c2cc3ccccc3[nH]2)nc2ccccc21 (stereo not drawn),29%,?,i,10µM*,/,/
CSCCC(c1nc2ccccc2[nH]1)n1c(=O)c(-c2cc3ccccc3[nH]2)nc2ccccc21 (stereo not drawn),-19%,?,i,18µM*,/,/
CSc1nc2ncc3c(n2n1)CC1c2ccccc2CCN1C3=O (stereo not drawn),/,i,i,16µM*,25%,-6%
